Test results from the supplement of paper PMC10849652.
The full data set covers some 7,900 targets. This sample favours those with a hit. About 0.6% of all pairs of compound and target were hits. Values without a mark were called inactive.

Legend:
Experiment in all cases: log2 fold change, soluble protein after heating vs DMSO (PISA); higher = thermal stabilisation; K562 cells, 10 uM, 30 min; active = over 0.2 and 3.5 SD of the protein, either way, in both replicates (recomputed)
[1] = compound: CC[C@@H]1C(=O)N(C)c2cnc(Nc3ccc(C(=O)NC4CCN(C)CC4)cc3OC)nc2N1C1CCCC1
In short: (§1)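 K562 cells at 2×10^6 cells/mL were treated with 10 μM compound for 30 min. Aliquots were heated for 3 min across 48°C-58°C, pooled, and extracted in PBS with 0.5% NP-40 at 4°C; soluble protein was the supernatant after 21,000xg for 90 min. Soluble protein was quantified by TMTpro 16plex LC-MS/MS with channel sums equalised, and reported as log2 fold change in thermal stability against DMSO controls, with values from duplicates.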

[2] = compound: CC[C@@H]1C(=O)N(C)c2cnc(Nc3ccc(C(=O)N[C@H]4CC[C@H](N5CCN(CC6CC6)CC5)CC4)cc3OC)nc2N1C(C)C [volasertib]
In short: as §1

[3] = compound: CC[C@H](C)N1C=C(C2=C(C=C(C=C21)C3=CN=C(C=C3)N4CCNCC4)C(=O)NCC5=C(C=C(NC5=O)C)C)C
In short: as §1

[4] = compound: CC[C@H](C)[C@@H](C(=O)N[C@@H]([C@@H](C)O)C(=O)N[C@@H](CC(C)C)C(=O)[C@]1(CO1)C)NC(=O)[C@H]([C@@H](C)CC)N(C)C(=O)C [epoxomicin]
In short: as §1

[5] = compound: CCn1c(C(=O)N(C2CC2)C2CC2)cc2c3c(ncn3C)c(Nc3cc(C)n(C)n3)nc21
In short: as §1

[6] = compound: CCn1cc(-c2ccnc3[nH]c(-c4cccc(CN(C)C)c4)cc23)c(-c2ccc(NC(=O)N(C)C)cc2)n1
In short: as §1

[7] = compound: CN(C)CC(=O)Nc1ccc2[nH]c(=O)c3ccccc3c2c1
In short: as §1

[8] = compound: CN(CCOC1=CC=C(C=C1)C[C@H]2C(=O)NC(=O)S2)C3=CC=CC=N3 (racemic) [rosiglitazone]
In short: as §1

[9] = compound: CN1C2=C(C3=C1C(=O)N(N=C3)CC4=CC(=CC=C4)N)SC(=C2)S(=O)C
In short: as §1

[10] = compound: CN1CCC(CNc2ccc3ncc(-c4cccc(OC(F)(F)F)c4)n3n2)CC1
In short: as §1

[11] = compound: CN1CCN(CCOc2cc(OC3CCOCC3)c3c(Nc4c(Cl)ccc5c4OCO5)ncnc3c2)CC1 [saracatinib]
In short: as §1

[12] = compound: CN1CCN(c2nc(C3=C(c4c[nH]c5ccccc45)C(=O)NC3=O)c3ccccc3n2)CC1 [sotrastaurin]
In short: as §1

[13] = compound: CN1CC[C@H](c2c(O)cc(O)c3c(=O)cc(-c4ccccc4Cl)oc23)[C@H](O)C1 [alvocidib]
In short: as §1

[14] = compound: CN1CCc2c(c3ccccc3n2Cc2ccc(C(=O)NO)cc2)C1 [Tubastatin A]
In short: as §1

[15] = compound: CNC(=O)C1=CC=CC=C1NC2=NC(=NC=C2Cl)NC3=C(C=C(C=C3)N4CCOCC4)OC
In short: as §1

[16] = compound: CNC(=O)c1ccc(Nc2ncc(C(F)(F)F)c(NCc3nccnc3N(C)S(C)(=O)=O)n2)cc1 [defactinib]
In short: as §1

[17] = compound: CNCc1ccc(-c2[nH]c3cc(F)cc4c3c2CCNC4=O)cc1 [rucaparib]
In short: as §1

[18] = compound: CNc1nc(-c2ccc3c(N)n[nH]c3c2)cc(N2C[C@@H](C(=O)NC3CCCCC3)CC[C@H]2C)n1
In short: as §1

[19] = compound: COC(=O)N[C@@H](C)CNc1nccc(-c2cn(C(C)C)nc2-c2cc(Cl)cc(NS(C)(=O)=O)c2F)n1 [encorafenib]
In short: as §1

[20] = compound: COC(=O)[C@H](CCSC)NC(=O)C1=C(C=C(C=C1)NC[C@H](CS)N)C2=CC=CC=C2
In short: as §1

Chain of UniProt P33240 (P33240 whole entry, looked up): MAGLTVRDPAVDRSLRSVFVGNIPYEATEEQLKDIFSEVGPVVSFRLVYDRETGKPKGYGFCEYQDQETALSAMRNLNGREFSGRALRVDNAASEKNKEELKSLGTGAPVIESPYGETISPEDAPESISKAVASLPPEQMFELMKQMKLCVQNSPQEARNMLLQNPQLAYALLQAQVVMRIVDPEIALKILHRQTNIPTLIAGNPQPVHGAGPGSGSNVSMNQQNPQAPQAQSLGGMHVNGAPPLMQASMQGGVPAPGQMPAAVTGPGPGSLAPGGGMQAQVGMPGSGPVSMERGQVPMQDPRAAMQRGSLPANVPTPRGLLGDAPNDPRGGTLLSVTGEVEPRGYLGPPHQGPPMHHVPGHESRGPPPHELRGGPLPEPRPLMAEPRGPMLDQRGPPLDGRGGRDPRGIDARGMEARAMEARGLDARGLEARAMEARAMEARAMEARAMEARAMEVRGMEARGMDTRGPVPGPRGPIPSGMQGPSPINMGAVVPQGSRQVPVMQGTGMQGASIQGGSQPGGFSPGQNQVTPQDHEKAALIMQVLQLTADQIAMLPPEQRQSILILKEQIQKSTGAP
Chain of UniProt Q96MX0 (Q96MX0 whole entry, looked up): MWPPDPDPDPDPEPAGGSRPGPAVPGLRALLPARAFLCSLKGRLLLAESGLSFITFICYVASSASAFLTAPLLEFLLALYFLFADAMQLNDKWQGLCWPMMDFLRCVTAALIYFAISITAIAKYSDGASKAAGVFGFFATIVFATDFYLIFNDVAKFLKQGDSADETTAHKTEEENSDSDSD
Chain of UniProt Q96KP4 (Q96KP4 whole entry, looked up): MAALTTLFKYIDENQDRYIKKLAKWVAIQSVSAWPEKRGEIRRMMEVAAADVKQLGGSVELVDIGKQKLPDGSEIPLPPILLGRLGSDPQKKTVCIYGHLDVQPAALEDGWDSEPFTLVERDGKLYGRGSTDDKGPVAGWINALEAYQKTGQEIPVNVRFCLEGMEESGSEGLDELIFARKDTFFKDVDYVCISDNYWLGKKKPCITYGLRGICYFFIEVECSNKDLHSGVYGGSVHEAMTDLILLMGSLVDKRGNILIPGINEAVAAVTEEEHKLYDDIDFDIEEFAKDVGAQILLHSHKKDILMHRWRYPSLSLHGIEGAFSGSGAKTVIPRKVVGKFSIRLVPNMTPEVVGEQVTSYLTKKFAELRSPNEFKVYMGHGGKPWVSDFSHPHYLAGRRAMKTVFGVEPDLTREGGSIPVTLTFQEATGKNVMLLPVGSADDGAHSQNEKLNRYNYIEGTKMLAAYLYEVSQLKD
Chain of UniProt Q01459 (Q01459 whole entry, looked up): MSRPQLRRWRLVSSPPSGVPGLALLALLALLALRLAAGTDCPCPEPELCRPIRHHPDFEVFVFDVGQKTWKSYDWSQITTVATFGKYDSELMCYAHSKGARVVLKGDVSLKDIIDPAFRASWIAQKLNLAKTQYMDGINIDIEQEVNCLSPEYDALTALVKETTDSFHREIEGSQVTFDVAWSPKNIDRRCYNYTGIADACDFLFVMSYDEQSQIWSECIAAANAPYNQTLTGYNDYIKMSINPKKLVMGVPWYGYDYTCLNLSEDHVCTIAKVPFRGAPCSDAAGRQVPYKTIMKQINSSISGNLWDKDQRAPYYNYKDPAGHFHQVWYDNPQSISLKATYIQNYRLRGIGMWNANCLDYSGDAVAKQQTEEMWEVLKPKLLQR
Chain of UniProt Q8IWV2 (Q8IWV2 whole entry, looked up): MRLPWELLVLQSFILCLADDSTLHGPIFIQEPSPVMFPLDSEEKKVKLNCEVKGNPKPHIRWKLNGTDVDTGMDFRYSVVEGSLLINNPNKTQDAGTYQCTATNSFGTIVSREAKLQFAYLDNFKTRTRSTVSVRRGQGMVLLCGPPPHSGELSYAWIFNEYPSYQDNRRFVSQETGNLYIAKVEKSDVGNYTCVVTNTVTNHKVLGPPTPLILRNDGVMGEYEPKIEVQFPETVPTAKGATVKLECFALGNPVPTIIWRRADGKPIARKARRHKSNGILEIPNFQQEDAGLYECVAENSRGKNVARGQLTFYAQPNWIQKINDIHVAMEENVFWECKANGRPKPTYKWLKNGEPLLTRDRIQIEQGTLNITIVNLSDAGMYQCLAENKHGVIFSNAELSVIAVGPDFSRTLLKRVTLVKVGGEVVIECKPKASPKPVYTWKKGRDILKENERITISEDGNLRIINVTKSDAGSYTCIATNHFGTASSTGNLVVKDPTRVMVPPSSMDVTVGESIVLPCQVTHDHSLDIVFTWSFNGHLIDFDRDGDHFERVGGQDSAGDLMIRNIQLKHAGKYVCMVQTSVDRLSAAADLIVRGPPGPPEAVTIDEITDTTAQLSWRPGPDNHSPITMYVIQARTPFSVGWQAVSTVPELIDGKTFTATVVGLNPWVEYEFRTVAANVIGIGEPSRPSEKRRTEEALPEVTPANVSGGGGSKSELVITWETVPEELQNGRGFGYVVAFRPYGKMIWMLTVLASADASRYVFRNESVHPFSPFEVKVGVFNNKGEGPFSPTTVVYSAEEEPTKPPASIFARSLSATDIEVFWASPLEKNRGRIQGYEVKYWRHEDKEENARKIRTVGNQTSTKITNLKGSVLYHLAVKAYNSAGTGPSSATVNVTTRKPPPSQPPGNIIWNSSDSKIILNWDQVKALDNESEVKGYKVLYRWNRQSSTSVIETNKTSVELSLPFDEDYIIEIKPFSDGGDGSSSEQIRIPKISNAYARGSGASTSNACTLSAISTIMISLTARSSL
Chain of UniProt Q14790 (Q14790 whole entry, looked up): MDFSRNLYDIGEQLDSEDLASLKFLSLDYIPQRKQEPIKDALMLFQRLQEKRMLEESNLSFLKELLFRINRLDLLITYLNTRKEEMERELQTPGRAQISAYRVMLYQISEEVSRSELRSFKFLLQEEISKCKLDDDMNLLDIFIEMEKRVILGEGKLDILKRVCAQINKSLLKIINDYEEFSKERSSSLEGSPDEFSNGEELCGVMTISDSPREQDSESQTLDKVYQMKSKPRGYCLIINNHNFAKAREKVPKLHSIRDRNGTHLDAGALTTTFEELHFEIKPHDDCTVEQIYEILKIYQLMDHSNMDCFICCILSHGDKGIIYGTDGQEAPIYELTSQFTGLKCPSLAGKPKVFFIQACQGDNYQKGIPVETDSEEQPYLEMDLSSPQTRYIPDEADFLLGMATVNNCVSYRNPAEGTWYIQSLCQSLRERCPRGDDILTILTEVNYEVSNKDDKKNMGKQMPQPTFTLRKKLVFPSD
Chain of UniProt Q5T5Y3 (Q5T5Y3 whole entry, looked up): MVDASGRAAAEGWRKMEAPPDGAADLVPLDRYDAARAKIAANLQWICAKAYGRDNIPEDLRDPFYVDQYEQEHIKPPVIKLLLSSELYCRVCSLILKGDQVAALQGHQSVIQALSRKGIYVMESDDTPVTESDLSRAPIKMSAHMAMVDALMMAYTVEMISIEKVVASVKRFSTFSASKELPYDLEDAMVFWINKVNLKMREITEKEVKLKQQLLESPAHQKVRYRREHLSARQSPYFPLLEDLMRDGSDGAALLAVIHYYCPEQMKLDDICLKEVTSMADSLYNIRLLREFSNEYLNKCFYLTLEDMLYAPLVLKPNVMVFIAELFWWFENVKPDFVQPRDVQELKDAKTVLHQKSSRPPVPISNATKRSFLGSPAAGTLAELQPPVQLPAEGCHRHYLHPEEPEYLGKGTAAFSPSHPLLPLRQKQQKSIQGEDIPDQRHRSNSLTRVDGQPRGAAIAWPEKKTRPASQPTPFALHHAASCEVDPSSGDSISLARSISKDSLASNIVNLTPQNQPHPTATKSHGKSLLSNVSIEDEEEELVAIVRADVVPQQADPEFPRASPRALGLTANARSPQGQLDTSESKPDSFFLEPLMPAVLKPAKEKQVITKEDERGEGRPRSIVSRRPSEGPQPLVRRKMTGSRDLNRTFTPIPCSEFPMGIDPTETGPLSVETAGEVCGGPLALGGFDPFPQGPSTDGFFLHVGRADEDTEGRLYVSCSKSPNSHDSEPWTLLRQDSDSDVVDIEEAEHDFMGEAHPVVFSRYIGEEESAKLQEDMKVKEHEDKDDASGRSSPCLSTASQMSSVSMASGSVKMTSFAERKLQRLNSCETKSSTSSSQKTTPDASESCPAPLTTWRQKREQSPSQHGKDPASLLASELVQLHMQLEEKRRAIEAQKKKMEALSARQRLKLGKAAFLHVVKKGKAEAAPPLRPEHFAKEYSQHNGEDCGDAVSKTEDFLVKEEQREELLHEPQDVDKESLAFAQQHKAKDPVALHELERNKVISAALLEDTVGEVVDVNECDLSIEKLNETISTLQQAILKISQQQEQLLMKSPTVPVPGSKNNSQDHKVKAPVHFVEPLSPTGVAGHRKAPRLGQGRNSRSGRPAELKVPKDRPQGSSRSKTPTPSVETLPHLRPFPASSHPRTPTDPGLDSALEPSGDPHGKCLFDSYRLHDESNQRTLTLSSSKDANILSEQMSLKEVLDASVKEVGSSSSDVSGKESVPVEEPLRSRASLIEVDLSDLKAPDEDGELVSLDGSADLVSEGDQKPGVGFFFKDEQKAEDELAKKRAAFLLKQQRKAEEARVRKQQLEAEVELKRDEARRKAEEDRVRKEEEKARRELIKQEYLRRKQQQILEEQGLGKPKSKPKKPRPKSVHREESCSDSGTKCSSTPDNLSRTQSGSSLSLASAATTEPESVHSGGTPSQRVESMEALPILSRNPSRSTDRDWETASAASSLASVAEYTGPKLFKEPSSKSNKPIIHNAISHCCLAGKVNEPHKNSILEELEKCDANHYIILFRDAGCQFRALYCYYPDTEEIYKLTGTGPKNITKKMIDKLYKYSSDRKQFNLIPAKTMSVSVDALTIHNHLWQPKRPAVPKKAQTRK
Chain of UniProt P48509 (P48509 whole entry, looked up): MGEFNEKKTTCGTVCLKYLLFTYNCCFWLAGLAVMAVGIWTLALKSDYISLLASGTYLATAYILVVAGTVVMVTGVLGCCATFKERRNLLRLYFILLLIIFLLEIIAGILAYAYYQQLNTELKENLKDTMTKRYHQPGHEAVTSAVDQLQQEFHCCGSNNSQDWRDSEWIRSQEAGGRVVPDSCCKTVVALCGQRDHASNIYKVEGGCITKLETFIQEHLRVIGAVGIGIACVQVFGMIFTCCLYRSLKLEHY

Target	log2 fold change [1]	log2 fold change [2]	log2 fold change [3]	log2 fold change [4]	log2 fold change [5]	log2 fold change [6]	log2 fold change [7]	log2 fold change [8]	log2 fold change [9]	log2 fold change [10]	log2 fold change [11]	log2 fold change [12]	log2 fold change [13]	log2 fold change [14]	log2 fold change [15]	log2 fold change [16]	log2 fold change [17]	log2 fold change [18]	log2 fold change [19]	log2 fold change [20]
CNDP2 (UniProt Q96KP4)	-0.037	0.014	-0.003	-0.012	0.014	-0.1	-0.002	0.016	-0.103	-0.149	-0.016	-0.003	-0.062	-0.226 (active)	-0.014	-0.006	-0.041	0.028	0.001	0.124
CNTN4 (UniProt Q8IWV2)	-0.016	-0.14	-0.084	0.149	-0.208	-0.157	0	-0.021	-0.077	-0.102	-0.026	-0.033	-0.065	0.256	-0.225	-0.06	-0.01	-0.016	-0.082	0.004
CLUH (UniProt O75153)	0.225	0.632 (active)	0.015	-0.028	0.047	-0.113	0.094	0.134	0.019	0.387 (active)	-0.032	-0.141	-0.006	0.033	-0.049	-0.04	0.239	0.133	-0.044	-0.046
CTBS (UniProt Q01459)	-0.494 (active)	-0.376 (active)	-0.074	0.033	0.007	0.069	0.013	-0.058	0.045	-0.44 (active)	0.081	-0.245	0.029	0.038	0.023	-0.082	0.055	-0.132	-0.093	-0.038
CA8 (UniProt P35219)	-0.055	-0.329 (active)	0.038	0.01	-0.035	-0.093	-0.002	0.044	-0.099	-0.127	-0.054	-0.023	-0.127	0.084	0.118	-0.163	0.068	0.018	0.024	0.014
CAMSAP1 isoform 3 (UniProt Q5T5Y3)	-0.044	-0.576 (active)	0.184	0.068	0.033	-0.003	-0.232	-0.011	0.03	-0.254	-0.084	-0.175	-0.027	0.071	-0.191	0.051	0.048	-0.071	0.065	0.017
CLINT1 isoform 3 (UniProt Q14677)	0.17	0.047	-0.01	-0.038	-0.006	0.042	-0.06	-0.055	0.075	0.259 (active)	0.083	0.041	0.061	-0.036	0.185	0.035	0.109	-0.06	-0.059	0.012
CSTF2 (UniProt P33240)	0.06	0.233 (active)	-0.024	-0.077	0.011	0.041	-0.048	0.01	-0.085	-0.004	-0.02	0.105	0.045	-0.064	-0.023	0.023	0.034	-0.092	-0.08	-0.028
C9orf64 (UniProt Q5T6V5)	-0.066	-0.309	0.103	-0.004	-0.094	-0.149	0.075	0.119	-0.007	-0.396 (active)	-0.053	-0.124	-0.177	0.036	-0.04	-0.067	0.377 (active)	-0.018	0.047	0.016
CBX5 (UniProt P45973)	-0.033	-0.128	0.048	-0.022	-0.034	-0.057	-0.034	-0.012	-0.121	-0.003	-0.04	-0.001	-0.115	0.078	-0.026	-0.205	-0.022	0.043	0.009	-0.012
CDC26 (UniProt Q8NHZ8)	0.06	0.037	-0.068	-0.031	0.085	0.003	0.158	-0.008	0.107	0.131	0.032	-0.022	0.026	0	-0.032	-0.11	0.112	-0.013	-0.051	-0.234
CMTM3 (UniProt Q96MX0)	0.066	-0.088	-0.061	0.075	-0.009	0.057	0.02	-0.324 (active)	0.048	-0.122	-0.006	-0.01	-0.022	-0.012	-0.019	-0.096	0.129	-0.075	-0.072	0.05
CNOT7 (UniProt Q9UIV1)	-0.086	-0.305 (active)	-0.049	-0.053	-0.16	-0.052	-0.121	-0.04	0.021	-0.082	0.008	-0.044	-0.091	0.004	-0.035	0.018	0.051	0.104	0.113	-0.109
CEMIP2 (UniProt Q9UHN6)	-0.209	-0.364	-0.142	0.058	-0.184	-0.088	-0.049	0.003	0.032	0.123	-0.104		-0.055	-0.005	0.032	0.017	0.046	-0.026	-0.1	0.029
CASP8 isoform 9 (UniProt Q14790)	0.025	-0.489 (active)	0.065	0.052	0.025	-0.019	0	-0.034	-0.026	-0.082	-0.032	-0.019		0.115	0.053	-0.1	0.011	0.04	0.044	0.037
CIT isoform 4 (UniProt O14578)	0.068	-0.225	0.134	0.017	-0.041	-0.033	-0.037	0.057	0	-0.033	-0.044	-0.033	0.001	0.074	0.054	-0.034	-0.202	-0.055	-0.025	-0.001
CAMK2G isoform 6 (UniProt Q13555)	0.095	-0.15	0.072	-0.028	-0.063	0.042	0.035	-0.008	0.064	-0.319	-0.005	-0.088	0.123	-0.012	0.25	0.14	0.061	0.129	0	-0.074
CD151 (UniProt P48509)	0.277 (active)	0.157	-0.068	0.041	-0.011	-0.058	0	0.017	-0.095	0.248	0.045	0.116	-0.049	-0.012	0.092	-0.065	-0.097	0.03	0.031	0.001
CLSPN (UniProt Q9HAW4)	-0.017	-0.159	-0.019	0.037	0.062	0.031	-0.048	-0.016	0.04	-0.02	0.076	0.002	-0.102	0.039	0.053	-0.183	-0.11	-0.102	0.031	0.047
CASTOR2 (UniProt A6NHX0)	0.025	0.254	-0.042	0.061	-0.024	0.123	-0.035	0.034	-0.022	0.066	0.042	0.039	0.027	0.036	-0.082	-0.092	-0.048	0.032	0.04	0
CPQ (UniProt Q9Y646)	-0.144	-0.27 (active)	-0.036	0.062	-0.011	-0.039	-0.021	-0.006	0.032	-0.035	0.039	-0.012	0.045	0.02	-0.049	-0.035	-0.042	-0.031	0.008	0.006
CPSF1 (UniProt Q10570)	0.053	-0.105	0.031	-0.038	-0.02	0.026	-0.104	0.011	0.116	0.165	0.024	-0.01	0.045	-0.02	-0.05	0.038	0.018	-0.061	-0.048	-0.032
COPS8 (UniProt Q99627)	-0.018	0.043	0.032	-0.047	0.008	0.013	0.033	0.041	0.011	0.113	-0.013	-0.052	-0.071	-0.025	-0.039	-0.03	-0.015	0.018	0.011	-0.021
CDK16 isoform 2 (UniProt Q00536)	-0.049	-0.316	-0.014	0.02	-0.113	0.001	0.041	0.061	-0.074	0.135	-0.014	0.246		0.014	0.027	0.236	0.278	-0.102	0.016	-0.146
